Records with an inconclusive call do not appear. Activity calls are given as the source filed them. Calls come from the whole dose curve; as a rule, active = well fitted cell-killing curve with a large enough effect in the repeat runs; inconclusive = weak or mixed curves; inactive = flat fitted curve, though single readings scatter.
Assay: qHTS RealTime-Glo MT Cell Viability Assay in HepG2 cells - 32 hour (AID 1224877); note: nearly all actives have a fitted effect of over 55% in size
Conditions: RealTime-Glo luminescence; series mostly up to 76.8 µM; activity change, negative = cytotoxic: at the top concentration
From the text: U.S. Tox21 Program National Center for Advancing Translational Sciences [NCATS] NIH Chemical Genomics Center [NCGC] U.S. Environmental Protection Agency [EPA] National Institutes of Environmental Health Sciences [NIEHS] National Toxicology Program [NTP] U.S. Food and Drug Administration [FDA] Tox21 Assay Overview: Measure of cell viability is critical in the cell-base assay. Analysis of cell viability is necessary for the characterization of cell responses to cytotoxic drugs and environmental stress. A RealTime-Glo MT Cell Viability Assay to monitor cell viability in real time of continues cell culture during 40 hours of compound treatment was used to screen Tox21 10K library compounds in HepG2 cells. The RealTime-Glo MT Cell Viability Assay is a nonlytic, homogeneous, bioluminescent method to measure cell viability in real time using a simple, plate-based method. The assay involves adding NanoLuc luciferase and a cell-permeant prosubstrate to cells in culture. Viable cells reduce the proprietary prosubstrate to generate a substrate for NanoLuc luciferase. This substrate diffuses from cells into the surrounding culture medium, where it is rapidly used by the NanoLuc Enzyme to produce a luminescent signal. The signal correlates with the number of viable cells, making the assay well suited for cytotoxicity studies.
Tox21 Assay Protocol Summary: The mixture of HepG2 cell suspension and reagents were dispensed at 600cells/6 ul/well in 1536-well tissue culture treated black solid bottom plates using a Multidrop dispenser. After the assay plates were incubated at a 37 C/5% CO2 incubator for 5 hours, 23 nL of compounds dissolved in DMSO, positive and negative controls was transferred to the assay plate by a pintool work station. The plates were incubated at 37 C for 40 hours. The luminescence intensity were measured at 0h, 8h, 16h, 24h, 32h and 40h time points using ViewLux plate reader during compound treatment.
% is set by controls: 0 for no effect and ±100 for the full control effect; potency is the fitted concentration of half-maximal effect.

SMILES | activity change, negative = cytotoxic | Potency
O=C1Nc2cc(Cl)ccc2Oc2ccccc21 | -1.83% [at 35.3 µM] (inactive) | 
C=C(C)C(=O)OCCOc1ccccc1 | 1.06% (inactive) | 
CCCCCCCCCCCCC(=O)O | 0.808% (inactive) | 
C=C(C)C(=O)OCCN(C)C | -3.27% (inactive) | 
NC(N)=NN=C(/C=C/c1ccc([N+](=O)[O-])o1)/C=C/c1ccc([N+](=O)[O-])o1 |  | 1.51 µM (active)
N#CCCNCCC#N | 2.3% (inactive) | 
CC[C@H](C)[C@@H](C(=O)O)n1sc2ccccc2c1=O |  | 49 µM (active)
C=CC(=O)OCC(C)OCC(C)OCC(C)OC(=O)C=C (stereo not given) |  | 54.9 µM (active)
CN1CCN(C2=Nc3ccccc3Sc3ccc(Cl)cc32)CC1 | -5.41% [at 35.3 µM] (inactive) | 
N#Cc1c(F)cccc1F | 0.479% (inactive) | 
Oc1ccc(C(O)CNCCCCCCNCC(O)c2ccc(O)c(O)c2)cc1O (stereo not given) | -8.06% [at 35.3 µM] (inactive) | 
CN(C)CCCOc1nn(Cc2ccccc2)c2ccccc12 | -22.8% [at 35.3 µM] (inactive) | 
CCCCCCCCCC(=O)OCC | 0.489% (inactive) | 
CC(Cc1cccc(C(F)(F)F)c1)NCCOC(=O)c1ccccc1 (stereo not given) | -2.47% [at 35.3 µM] (inactive) | 
O=c1c2ccccc2nnn1CCl | 0.945% (inactive) | 
CCCCCC(CO)CCC (stereo not given) | 5.63% (inactive) | 
CC(C)NCC(O)c1cc(O)cc(O)c1 (stereo not given) | 2.11% [at 35.3 µM] (inactive) | 
Cc1ccc(O)c([C@H](CCN(C(C)C)C(C)C)c2ccccc2)c1 | -13.7% [at 35.3 µM] (inactive) | 
CCCC(=O)OCC | -5.33% (inactive) | 
COC(Cc1ccccc1)OC | 0.251% (inactive) | 

SMILES | activity change, negative = cytotoxic | Potency
CCN(CC)C(C)CN1c2ccccc2Sc2ccccc21 (stereo not given) | -3.69% [at 35.3 µM] (inactive) | 
CN1CCC(=C2c3ccccc3C=Cc3ccccc32)CC1 | -19.7% [at 35.3 µM] (inactive) | 
CC(=O)c1c(C)c([N+](=O)[O-])c(C(C)(C)C)c([N+](=O)[O-])c1C | -5.35% (inactive) | 
CCOc1ccc2[nH]cc(C(=O)NCc3ccccc3)c(=O)c2n1 | -9.4% (inactive) | 
CCCCC(CC)(CO)CO | -2.68% (inactive) | 
CC(C(=O)O)c1ccc(C(=O)c2ccccc2)s1 (stereo not given) | 2.32% [at 35.3 µM] (inactive) | 
CC1CCc2cc(F)cc3c(=O)c(C(=O)O)cn1c23 (stereo not given) | 1.89% [at 35.3 µM] (inactive) | 
CC(C)c1ccccc1C(C)C | -1.28% (inactive) | 
O=C(O)C1CCC(C(=O)O)CC1 (stereo not given) | -0.785% (inactive) | 
CCOc1nc2cccc(C(=O)O)c2n1Cc1ccc(-c2ccccc2-c2nn[nH]n2)cc1 | 5.19% [at 35.3 µM] (inactive) | 
CC(C)(C)c1ccc(OCC2CO2)cc1 (stereo not given) | -0.0665% (inactive) | 
CCOC(=O)C1=NN(c2ccccc2)C(=O)C1 | 0.109% (inactive) | 
CC(=O)O[C@@H]1C(=O)O[C@@H]2[C@H]1OC(=O)[C@@H]2OC(C)=O | -4.88% [at 35.3 µM] (inactive) | 
CCCCOC(O)CC (stereo not given) | 1.36% (inactive) | 
C=CCCCCCC | -0.14% (inactive) | 
O=C(O)[C@@H]1[C@H]2C[C@H]3c4[nH]c5ccccc5c4CCN3C[C@@H]2CC[C@@H]1O | 1.11% [at 35.3 µM] (inactive) | 
CCCCCOC(=O)c1ccc(O)cc1 | -1.22% (inactive) | 
O=C1[C@H](CC[C@H](O)c2ccc(F)cc2)[C@@H](c2ccc(O)cc2)N1c1ccc(F)cc1 | -13.5% [at 35.3 µM] (inactive) | 
CN(C)CC/C=C1\c2ccccc2COc2ccccc21 | -10.8% [at 35.3 µM] (inactive) | 
CC1(C)[C@H]2CC[C@]1(C)[C@H](O)C2 | 0.0134% (inactive) | 

Source: PubChem BioAssay (Tox21)
